In the supplement of paper PMC10849652:
The full data set covers some 8,800 targets. This sample favours those with a hit. About 0.5% of all pairs of compound and target were hits. Values without a mark were called inactive.

Legend:
Test in all cases: log2 fold change, soluble protein after heating vs DMSO (PISA); higher = thermal stabilisation; K562 lysate, 10 uM; active = over 0.2 and 3.5 SD of the protein, either way, in both replicates (recomputed)
[1] = compound: NCC(=O)Nc1ccc(-n2nc(C(F)(F)F)cc2-c2ccc3c(ccc4ccccc43)c2)cc1
In short: (§1)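 The values are log-two fold changes in thermal stability compared with solvent controls and come from duplicates. They were obtained by TMTpro 16plex LC-MS/MS, with channel sums equalised, on the supernatant after 21,000xg for 90 min. That supernatant came from crude K562 extract at 1 mg/mL protein treated with 10 μM compound for 30 min, heated for 3 min across 48°C-58°C, pooled and brought to 0.5% NP-40 at 4°C.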

vorinostat = compound: O=C(CCCCCCC(=O)Nc1ccccc1)NO [vorinostat]
In short: as §1

silmitasertib = compound: O=C(O)c1ccc2c(c1)nc(Nc1cccc(Cl)c1)c1ccncc12 [silmitasertib]
In short: as §1

[2] = compound: O=C1NC(=O)C(c2cnc3ccccn23)=C1c1cn2c3c(cc(F)cc13)CN(C(=O)N1CCCCC1)CC2
In short: as §1

entospletinib = compound: c1cn2cc(-c3ccc4cn[nH]c4c3)nc(Nc3ccc(N4CCOCC4)cc3)c2n1 [entospletinib]
In short: as §1

UniProt Q12797, sequence (Q12797 whole entry, looked up): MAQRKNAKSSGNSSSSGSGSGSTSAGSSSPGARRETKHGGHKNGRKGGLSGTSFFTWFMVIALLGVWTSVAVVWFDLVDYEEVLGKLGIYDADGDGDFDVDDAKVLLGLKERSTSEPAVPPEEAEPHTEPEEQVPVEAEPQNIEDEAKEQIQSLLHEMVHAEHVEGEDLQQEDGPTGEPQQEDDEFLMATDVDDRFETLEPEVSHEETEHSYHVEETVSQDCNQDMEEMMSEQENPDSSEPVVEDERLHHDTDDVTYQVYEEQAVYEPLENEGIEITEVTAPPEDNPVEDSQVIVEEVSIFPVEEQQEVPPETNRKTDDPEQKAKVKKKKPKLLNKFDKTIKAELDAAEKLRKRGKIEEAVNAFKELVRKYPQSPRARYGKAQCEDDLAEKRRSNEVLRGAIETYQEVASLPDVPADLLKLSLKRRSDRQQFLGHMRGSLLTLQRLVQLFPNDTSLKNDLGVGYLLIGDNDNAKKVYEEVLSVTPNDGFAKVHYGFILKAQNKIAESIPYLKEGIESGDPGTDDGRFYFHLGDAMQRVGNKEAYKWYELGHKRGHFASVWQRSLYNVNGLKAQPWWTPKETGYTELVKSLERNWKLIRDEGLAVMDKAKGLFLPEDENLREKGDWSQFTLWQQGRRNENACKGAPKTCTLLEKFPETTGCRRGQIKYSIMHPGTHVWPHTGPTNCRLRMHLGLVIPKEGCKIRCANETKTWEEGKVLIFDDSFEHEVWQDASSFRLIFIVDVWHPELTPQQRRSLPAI
UniProt O14727, sequence (O14727 whole entry, looked up): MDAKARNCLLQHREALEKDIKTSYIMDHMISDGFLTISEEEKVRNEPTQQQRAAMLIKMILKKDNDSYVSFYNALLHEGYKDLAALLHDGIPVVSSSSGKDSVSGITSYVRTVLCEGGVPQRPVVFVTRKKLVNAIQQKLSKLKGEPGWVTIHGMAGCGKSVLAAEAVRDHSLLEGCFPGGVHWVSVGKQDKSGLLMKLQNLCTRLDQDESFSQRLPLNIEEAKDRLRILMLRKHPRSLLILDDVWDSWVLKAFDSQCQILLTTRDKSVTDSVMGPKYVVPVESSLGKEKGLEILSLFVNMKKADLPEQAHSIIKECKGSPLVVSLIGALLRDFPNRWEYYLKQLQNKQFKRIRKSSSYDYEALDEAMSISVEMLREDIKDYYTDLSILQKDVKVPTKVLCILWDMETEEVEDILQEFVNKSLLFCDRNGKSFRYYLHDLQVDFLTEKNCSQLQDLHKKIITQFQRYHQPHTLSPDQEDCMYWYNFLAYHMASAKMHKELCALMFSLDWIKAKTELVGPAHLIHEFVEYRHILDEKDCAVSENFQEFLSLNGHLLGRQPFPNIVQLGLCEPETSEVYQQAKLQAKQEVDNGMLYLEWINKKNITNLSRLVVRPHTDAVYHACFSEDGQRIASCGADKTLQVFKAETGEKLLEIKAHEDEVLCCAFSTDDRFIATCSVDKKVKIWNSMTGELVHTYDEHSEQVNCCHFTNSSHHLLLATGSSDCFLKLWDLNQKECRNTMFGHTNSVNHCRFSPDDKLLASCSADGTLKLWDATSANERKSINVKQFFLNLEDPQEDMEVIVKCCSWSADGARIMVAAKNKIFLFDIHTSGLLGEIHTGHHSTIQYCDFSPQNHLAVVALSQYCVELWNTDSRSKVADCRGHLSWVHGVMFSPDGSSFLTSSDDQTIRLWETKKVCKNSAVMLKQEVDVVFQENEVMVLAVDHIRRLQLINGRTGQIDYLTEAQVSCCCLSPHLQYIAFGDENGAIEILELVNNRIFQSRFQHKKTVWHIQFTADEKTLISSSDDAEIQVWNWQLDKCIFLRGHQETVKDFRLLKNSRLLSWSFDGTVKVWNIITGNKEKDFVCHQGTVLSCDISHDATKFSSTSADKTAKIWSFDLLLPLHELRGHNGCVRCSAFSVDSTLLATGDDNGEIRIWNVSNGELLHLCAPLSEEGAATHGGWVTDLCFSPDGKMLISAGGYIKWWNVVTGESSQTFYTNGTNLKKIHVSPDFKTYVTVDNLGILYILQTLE
UniProt O43182, sequence (O43182 whole entry, looked up): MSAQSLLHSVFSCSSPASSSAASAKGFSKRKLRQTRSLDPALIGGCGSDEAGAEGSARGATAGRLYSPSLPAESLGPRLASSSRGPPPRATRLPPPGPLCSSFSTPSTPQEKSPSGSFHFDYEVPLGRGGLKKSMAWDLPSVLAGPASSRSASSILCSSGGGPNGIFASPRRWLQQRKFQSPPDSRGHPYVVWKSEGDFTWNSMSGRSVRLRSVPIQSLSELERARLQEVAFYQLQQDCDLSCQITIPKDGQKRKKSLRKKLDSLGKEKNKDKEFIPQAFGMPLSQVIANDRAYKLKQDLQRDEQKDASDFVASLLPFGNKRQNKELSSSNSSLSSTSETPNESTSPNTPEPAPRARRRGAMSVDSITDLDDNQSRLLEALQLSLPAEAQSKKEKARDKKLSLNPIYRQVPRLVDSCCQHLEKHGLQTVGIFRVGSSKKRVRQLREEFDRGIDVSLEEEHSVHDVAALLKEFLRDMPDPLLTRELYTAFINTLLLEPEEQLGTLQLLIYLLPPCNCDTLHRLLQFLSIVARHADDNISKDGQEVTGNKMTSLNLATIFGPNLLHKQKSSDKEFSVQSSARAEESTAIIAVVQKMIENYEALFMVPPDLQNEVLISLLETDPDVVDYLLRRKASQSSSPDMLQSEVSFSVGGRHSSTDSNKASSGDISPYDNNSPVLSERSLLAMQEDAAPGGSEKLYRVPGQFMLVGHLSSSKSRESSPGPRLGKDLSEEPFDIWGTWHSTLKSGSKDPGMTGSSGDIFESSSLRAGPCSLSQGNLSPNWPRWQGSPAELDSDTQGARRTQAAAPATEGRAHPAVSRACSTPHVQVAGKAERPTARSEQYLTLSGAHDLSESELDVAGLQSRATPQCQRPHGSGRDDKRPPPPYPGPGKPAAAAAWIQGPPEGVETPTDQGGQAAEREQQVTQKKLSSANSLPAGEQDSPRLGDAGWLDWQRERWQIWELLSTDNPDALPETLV
UniProt Q96NW4, sequence (Q96NW4 whole entry, looked up): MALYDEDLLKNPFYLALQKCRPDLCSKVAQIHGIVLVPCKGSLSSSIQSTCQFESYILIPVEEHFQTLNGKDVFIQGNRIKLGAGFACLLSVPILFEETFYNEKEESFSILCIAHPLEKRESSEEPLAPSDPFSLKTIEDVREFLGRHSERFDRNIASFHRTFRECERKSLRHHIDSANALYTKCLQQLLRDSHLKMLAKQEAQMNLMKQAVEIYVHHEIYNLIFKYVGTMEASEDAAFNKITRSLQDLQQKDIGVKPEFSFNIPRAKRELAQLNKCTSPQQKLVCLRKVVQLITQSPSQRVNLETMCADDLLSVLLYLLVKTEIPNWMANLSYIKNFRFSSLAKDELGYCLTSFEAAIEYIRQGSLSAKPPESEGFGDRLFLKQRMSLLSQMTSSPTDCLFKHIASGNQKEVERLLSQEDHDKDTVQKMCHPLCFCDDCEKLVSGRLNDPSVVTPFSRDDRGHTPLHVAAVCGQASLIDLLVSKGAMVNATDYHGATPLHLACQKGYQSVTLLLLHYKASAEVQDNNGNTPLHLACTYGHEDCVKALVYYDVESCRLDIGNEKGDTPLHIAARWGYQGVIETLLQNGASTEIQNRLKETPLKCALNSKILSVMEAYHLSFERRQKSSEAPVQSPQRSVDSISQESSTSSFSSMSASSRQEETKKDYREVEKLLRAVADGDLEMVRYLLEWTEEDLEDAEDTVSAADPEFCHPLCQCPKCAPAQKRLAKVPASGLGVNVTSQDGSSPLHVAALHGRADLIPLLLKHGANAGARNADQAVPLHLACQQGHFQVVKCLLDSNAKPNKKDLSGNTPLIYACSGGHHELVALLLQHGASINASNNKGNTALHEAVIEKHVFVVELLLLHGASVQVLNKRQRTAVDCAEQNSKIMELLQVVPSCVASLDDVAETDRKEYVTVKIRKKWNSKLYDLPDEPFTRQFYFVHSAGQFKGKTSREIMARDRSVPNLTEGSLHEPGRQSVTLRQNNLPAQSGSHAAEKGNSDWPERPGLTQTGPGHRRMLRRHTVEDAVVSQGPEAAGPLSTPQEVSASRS
UniProt O60488, sequence (O60488 whole entry, looked up): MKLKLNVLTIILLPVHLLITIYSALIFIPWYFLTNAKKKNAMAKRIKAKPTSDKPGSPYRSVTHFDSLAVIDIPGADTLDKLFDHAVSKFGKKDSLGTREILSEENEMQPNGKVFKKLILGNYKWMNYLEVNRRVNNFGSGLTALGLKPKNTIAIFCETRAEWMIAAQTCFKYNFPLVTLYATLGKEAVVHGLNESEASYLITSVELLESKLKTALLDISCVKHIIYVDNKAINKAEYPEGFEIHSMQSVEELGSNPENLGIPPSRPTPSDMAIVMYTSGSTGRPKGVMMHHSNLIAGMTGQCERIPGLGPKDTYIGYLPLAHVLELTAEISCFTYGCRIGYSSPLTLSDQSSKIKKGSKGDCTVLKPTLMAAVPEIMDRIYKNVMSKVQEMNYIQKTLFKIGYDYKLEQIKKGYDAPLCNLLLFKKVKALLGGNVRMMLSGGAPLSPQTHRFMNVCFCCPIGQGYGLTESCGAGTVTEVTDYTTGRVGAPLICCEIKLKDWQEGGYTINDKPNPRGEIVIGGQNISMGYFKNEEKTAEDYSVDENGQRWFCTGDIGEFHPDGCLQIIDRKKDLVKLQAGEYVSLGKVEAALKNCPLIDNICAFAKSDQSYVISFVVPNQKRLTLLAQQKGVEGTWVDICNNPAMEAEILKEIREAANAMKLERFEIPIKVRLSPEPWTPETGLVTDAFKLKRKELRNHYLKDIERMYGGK
UniProt P40616, sequence (P40616 whole entry, looked up): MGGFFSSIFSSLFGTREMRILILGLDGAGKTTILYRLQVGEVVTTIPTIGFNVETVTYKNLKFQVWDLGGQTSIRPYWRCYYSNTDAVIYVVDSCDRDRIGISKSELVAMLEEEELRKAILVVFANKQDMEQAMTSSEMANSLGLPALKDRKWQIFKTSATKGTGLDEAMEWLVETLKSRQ
UniProt P14621, sequence (P14621 whole entry, looked up): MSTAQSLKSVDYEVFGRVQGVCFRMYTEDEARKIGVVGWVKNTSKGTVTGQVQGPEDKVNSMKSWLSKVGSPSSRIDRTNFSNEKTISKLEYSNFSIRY

Target	log2 fold change [1]	log2 fold change (vorinostat)	log2 fold change (silmitasertib)	log2 fold change [2]	log2 fold change (entospletinib)
ANKRD27 (UniProt Q96NW4)	-0.066	-0.451 (active)	-0.025	0.022	0.01
ANKRD10 (UniProt Q9NXR5)	0	-0.589 (active)	0.037	-0.066	
ADK (UniProt P55263)	-0.049	-0.052	0.073	0.262	-0.027
ARMCX3 (UniProt Q9UH62)	0.042	-0.279 (active)	0.036	-0.024	0.047
ARL1 (UniProt P40616)	0.017	-0.293 (active)	-0.048	0.027	0.034
ANP32E (UniProt Q9BTT0)	0.021	0.217	-0.029	-0.011	0.012
ACADS (UniProt P16219)	-0.005	0.217	-0.089	0.017	-0.021
ACYP2 (UniProt P14621)	0.066	0.147	-0.081	0.012	
ALDH1L2 (UniProt Q3SY69)	0.017	0.106	0.016	-0.027	0.031
ANXA13 isoform 2 (UniProt P27216)	-0.084	0.004	0.024	0.02	
ACSL4 (UniProt O60488)	0.137	-0.321 (active)	0.066	-0.002	0.014
ACTBL2 (UniProt Q562R1)	-0.116	-0.154	0.039	0.019	-0.083
ANLN (UniProt Q9NQW6)	0.018	-0.656 (active)	-0.011	-0.009	0
ANXA5 (UniProt P08758)	-0.008	0.056	0.021	-0.017	0.006
AGL (UniProt P35573)	0	-0.275 (active)	0.035	0.001	-0.018
AP3D1 isoform 2 (UniProt O14617)	0.179	-0.738 (active)	0.02		
AGPS (UniProt O00116)	-0.015	0.365 (active)	-0.007	-0.007	-0.005
ARL8A (UniProt Q96BM9)	0.192	0.234	-0.024	-0.03	0.002
ARMC6 (UniProt Q6NXE6)	-0.011	-0.422 (active)	0.02	-0.006	0.011
ARHGAP6 (UniProt O43182)	0.058	-0.346 (active)	0.089	0.025	0.004
ALG8 (UniProt Q9BVK2)	-0.022	-0.05	0.063	-0.008	-0.007
AP1G2 (UniProt O75843)	0.071	-0.31 (active)	-0.03	0.008	0.018
AMPD3 isoform 4 (UniProt Q01432)	-0.038	0.256 (active)	-0.005	-0.021	0.018
ACAT1 (UniProt P24752)	0.011	-1.05 (active)	-0.037	-0.014	0.018
ABCF3 (UniProt Q9NUQ8)	0.026	-0.439 (active)	0.033	-0.004	-0.013
AGPAT1 (UniProt Q99943)	-0.027	-0.27 (active)	0.106	-0.029	0.003
AFF4 (UniProt Q9UHB7)	-0.119	0.078	-0.04	-0.031	-0.088

Target	log2 fold change [1]	log2 fold change (vorinostat)	log2 fold change (silmitasertib)	log2 fold change [2]	log2 fold change (entospletinib)
AKAP8 (UniProt O43823)	0.047	-0.095	0.019	0.023	-0.046
ARL13B (UniProt Q3SXY8)	0.01	-0.186	-0.024	-0.064	
ANKRD54 (UniProt Q6NXT1)	0.023	-0.245 (active)	0.007	-0.076	-0.006
ASPH (UniProt Q12797)	0	0.131	-0.008	0.029	-0.016
ABCF2 isoform 2 (UniProt Q9UG63)	0.103	-0.326 (active)	0.054	0.016	-0.028
AIMP2 (UniProt Q13155)	-0.046	-0.347 (active)	0.048	0.017	-0.017
ALG3 (UniProt Q92685)	-0.107	0.461 (active)	0.285	-0.157	-0.01
AMD1 (UniProt P17707)	0.071	-0.076	0.062	0.499	0.211
AKT2 (UniProt P31751)	-0.021	-0.175	0.011	-0.019	0.008
ALDH1B1 (UniProt P30837)	0.027	1.15 (active)	-0.051	-0.022	0.033
ACACA isoform 4 (UniProt Q13085)	-0.003	-0.449 (active)	0.016	-0.003	0.027
AKR1C2 (UniProt P52895)	-0.008	0.504 (active)	-0.011	0.052	-0.014
AKT1 (UniProt P31749)	-0.051	-0.192	-0.012	-0.024	-0.005
ADAM17 (UniProt P78536)	0.014	0.089	-0.006	0.042	0.014
ACSL1 (UniProt P33121)	-0.092	-0.221 (active)	0.138	-0.031	-0.027
ANKRD52 (UniProt Q8NB46)	-0.043	-0.491 (active)	0.063	-0.023	-0.057
ABCD3 (UniProt P28288)	-0.019	-0.164	0.113	-0.08	0.034
AHCYL1 (UniProt O43865)	0.021	-0.287 (active)	-0.021	0.045	-0.03
APAF1 (UniProt O14727)	0.021	-0.292 (active)	0.032	0.057	0.032
AK2 (UniProt P54819)	0.024	0.159	0.007	-0.005	0.012
ADRM1 (UniProt Q16186)	0.051	-0.231 (active)	-0.027	-0.04	-0.002
ASNS (UniProt P08243)	0.006	-0.373 (active)	-0.01	-0.008	0.029
ARFGAP1 (UniProt Q8N6T3)	0.063	0.253	-0.066	-0.12	0.038
AKR1B1 (UniProt P15121)	-0.018	0.24 (active)	-0.004	-0.026	-0.065
AGPAT2 (UniProt O15120)	-0.234	0.104	-0.026	-0.052	0.063
AP3D1 isoform 5 (UniProt O14617)	-0.001	-0.015	-0.003	0.012	0.006
AGGF1 (UniProt Q8N302)	0.135	0.059	-0.06	0	-0.015
